Results from PubChem BioAssay (NCI).
About 79,000 compounds went through this panel and 15% of them were active in at least one assay; those are over-represented in the sample as a whole. A number with no mark means an inactive call. Active and inactive are the calls of the source. Cut-off read from the data, not from the text of the source: active = growth inhibition above about 70%; inactive = the rest.

Experiment: NCI Yeast Anticancer Drug Screen. Data for the rad14 strain (AID 159);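 note: 0% = growth of vehicle-treated control cultures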
Conditions: S. cerevisiae rad14 strain growth inhibition, stronger effect = higher value
Method: Growth inhibition of yeast strains with defined genetic alterations is measured as a screen for potential anti-cancer activity. Selected strains with alterations in DNA damage repair or cell cycle control were exposed to compounds and growth inhibition was measured relative to vehicle treated controls. The strain used in this assay is rad14

Row | SMILES | growth inhibition (at 1.2 µM) | growth inhibition (at 3.7 µM) | growth inhibition (at 11.0 µM) | growth inhibition (at 33.0 µM) | growth inhibition (at 100.0 µM)
1 | O=[N+]([O-])C(=C(NCc1ccccc1)NCc1ccccc1)C(Cl)=C(Cl)Cl | -4% | -3% | 1% | 11% | 56%
2 | BrC/C=C/C[P+](c1ccccc1)(c1ccccc1)c1ccccc1 | 5% | 7% | 96% (active) | 99% (active) | 99% (active)
3 | Nc1c([N+](=O)[O-])cc2c3c(cccc13)CC2 | 11% | 14% | 30% | 39% | 54%
4 | O=[N+]([O-])c1ccc2nnnn2c1 | -1% | 0% | 5% | 10% | 30%
5 | c1cc(Nc2ccc3c(c2)OCO3)c2cc(C3CCCCC3)ccc2n1 | 5% | 5% | 7% | 15% | 78% (active)
6 | CCOc1ccc2ccc3cccnc3c2n1 | -4% | 4% | -1% | 7% | 68%
7 | O=C(CCC(=O)c1ccc(O)cc1)Oc1ccc(O)cc1 | -1% | -1% | -1% | 1% | 5%
8 | CC(C)c1ccc(C2NC(=S)NC3=C2c2ccccc2C3=O)cc1 (stereo not given) | -8% | -14% | -18% | -20% | 11%
